# Over roughly 9,900 sequences, “r (bound/input frequency ratio)” has its median near 0.7; the highest 2% begin near 6.5. The list comes from a sample in which the highest values are over-represented; it also holds similar and randomly drawn sequences.
# B1: ENSMUSG00000061578.1085|Ksr2|91:95 (ssRNA)
# RNA: GGGAGUUCUACAGUCCGACGAUCGCUUCGAUAUCCGCAUGCUAGAUUCUAUCCAGUGGCCAGCAAUACCCAAAAGCAGCCAACCAUGAAAAUAGAGGUUUGUAAUGUACAGAAGGCUGGGGGAGCUUUCAGGGCACACGCCAGUUAUGUACAGAUGUGAAGCUGAGGUCUGAAGGAAAUGGAGGAAGUAGGAAGAUCAGACUGGUUGAAUUAGAAGUCUGUCACUCUAGGUGCUAAGUGACCUUGGACCCAGUCAGUUCUUGGAUUUCUGUUGUAGCCCAGGCUAGCCUCGAACCCUUGAUCCCUCUUGCGGUCGCACUAGUGUGGAAUUCUCGGGUGUCAAGG
# B2: ENSMUSG00000058297.28|Spock2 (ssRNA)
# RNA: GGGAGUUCUACAGUCCGACGAUCGCUUCGAUAUCCGCAUGCUACCUGGACAACAGCAGGCAACUUAGCAAAUGGAUCCGGAAGUCAGUGCGGAGGACCCUGGCUCCAGUGGGGGAGGACUGGGGAGUGUGGCUUGUGUGUAUGUGUGAUAUGAGAUGUGUGUGUAUGAUGUGAGAUGUGAGUGUGUGAUGUGAGAUGUGUGUAUGUGAGAUGUGUGUGUGUGUGUGUGUGUGUGUGAUGUGAGUCACCCAAAGGUCCCUAUGUUAUUGAUUUUCAAAUGCACACUUUCACACACAAGGAUACACUCUUGCGGUCGCACUAGUGUGGAAUUCUCGGGUGUCAAGG
# B3: ENSMUSG00000058297.28|Spock2|83:87;91:104;113:124;138:144;153:162;168:193 (ssRNA)
# RNA: GGGAGUUCUACAGUCCGACGAUCGCUUCGAUAUCCGCAUGCUACCUGGACAACAGCAGGCAACUUAGCAAAUGGAUCCGGAAGUCAGUGCGGAGGACCCUGGCUCCAGUGGGGGAGGACUGGGGACACACGCUACACACAUACACACAUAUGAGAACACACACAUACAUGUGAGAUGUGACACACACAUGUGAGAACACACAUACUGAGAACACACACACACACACACACACACACAUGUGAGUCACCCAAAGGUCCCUAUGUUAUUGAUUUUCAAAUGCACACUUUCACACACAAGGAUACACUCUUGCGGUCGCACUAGUGUGGAAUUCUCGGGUGUCAAGG
# B4: ENSMUSG00000058297.29|Spock2 (ssRNA)
# RNA: GGGAGUUCUACAGUCCGACGAUCGCUUCGAUAUCCGCAUGCUACAACAGCAGGCAACUUAGCAAAUGGAUCCGGAAGUCAGUGCGGAGGACCCUGGCUCCAGUGGGGGAGGACUGGGGAGUGUGGCUUGUGUGUAUGUGUGAUAUGAGAUGUGUGUGUAUGAUGUGAGAUGUGAGUGUGUGAUGUGAGAUGUGUGUAUGUGAGAUGUGUGUGUGUGUGUGUGUGUGUGUGAUGUGAGUCACCCAAAGGUCCCUAUGUUAUUGAUUUUCAAAUGCACACUUUCACACACAAGGAUACACUAACACUCUUGCGGUCGCACUAGUGUGGAAUUCUCGGGUGUCAAGG
# B5: ENSMUSG00000058297.27|Spock2 (ssRNA)
# RNA: GGGAGUUCUACAGUCCGACGAUCGCUUCGAUAUCCGCAUGCUAAAGAGACCUGGACAACAGCAGGCAACUUAGCAAAUGGAUCCGGAAGUCAGUGCGGAGGACCCUGGCUCCAGUGGGGGAGGACUGGGGAGUGUGGCUUGUGUGUAUGUGUGAUAUGAGAUGUGUGUGUAUGAUGUGAGAUGUGAGUGUGUGAUGUGAGAUGUGUGUAUGUGAGAUGUGUGUGUGUGUGUGUGUGUGUGUGAUGUGAGUCACCCAAAGGUCCCUAUGUUAUUGAUUUUCAAAUGCACACUUUCACACACAAGCUCUUGCGGUCGCACUAGUGUGGAAUUCUCGGGUGUCAAGG
# B6: ENSMUSG00000031028.414|Tub|94:98;228:232;234:246;252:260 (ssRNA)
# RNA: GGGAGUUCUACAGUCCGACGAUCGCUUCGAUAUCCGCAUGCUAUUCUUUUUGGUCCUUGGCUGGGUAGCAAAUUGGUGAGAAGAGCAGCCUAGUCUGUAAGAGUGCAGGGCAGCUGGAACCUUAGGCAGCUCCUCUCAUACCUACCGGCUCCACACCCUAACACUCUCCACCCUCUGCUCCAAACCAGUUCUUCUGCAGAGUGGUGAUGUUAGCUUCCCCAGCUCCUCUCCAAGUCUAGCUUUUUCUGUCCUUCUGGCUCCAAGGUGCUCACACACACACACACACACACUGUCACACACACACUCUUGCGGUCGCACUAGUGUGGAAUUCUCGGGUGUCAAGG
# B7: ENSMUSG00000031028.183|Tub (ssRNA)
# RNA: GGGAGUUCUACAGUCCGACGAUCGCUUCGAUAUCCGCAUGCUAAGGGCACAUGUCUCUUGGUUACCUCACUGGUUAAUGGCAGAGUUGAGAACCUCAAAUUCUUUUGUUCCUACUGUUGCCCAGAAACUAGACUCUCUGACCUGCUAGGGUCUAUUCUGCAUGUCCUUUCUCUUCCCAGUUCCAGAGAUGAAACCCCUCCGAGUUAAUGUAUAAGGUUGGAAACCUUUCAGUAGGGAAUCAGGCAGUUCCCUGUUGAAAGUUGUCUGAGUUUUUGCACACCAUUCUGAUCUGAUGUGGCCUGUCUCUUGCGGUCGCACUAGUGUGGAAUUCUCGGGUGUCAAGG
# B8: ENSMUSG00000028439.343|Fam219a (ssRNA)
# RNA: GGGAGUUCUACAGUCCGACGAUCGCUUCGAUAUCCGCAUGCUACCAGUUCGCAUCCCCACCACUCAUCAUCUGGGCCCCAACGCUAGAACUCCCCCCACCGCAUCCCCACUGGGCUCUUUGACUCACCCUUCUAGAACAUGGGUGCCUCCUCUCUUUAGACUGCUGCCUUUGCCUCUGACUUCCUGUGGGAUUGAGAGCCAAGGGCCAGUGCCCUUGUGAGCGCACUAGUUCCGAAGCAGGCAAGGGCAUUAGGUGGUAUAUACAUAGCGGGUAGGGGUAGGAAGCUGGCAGCCUGCAGCUUCCUCUUGCGGUCGCACUAGUGUGGAAUUCUCGGGUGUCAAGG
# Biological target: TDP-43 (Homo sapiens, UniProt Q13148 1-414)
# Experiment: RNA Bind-n-Seq with designed 260-mer pool; 25 mM Tris-HCl, 150 mM KCl, 3 mM MgCl2, BSA (printed 500 mg/mL), 20 units/mL SUPERase IN; pH not stated; 500 nM RNA pool, 1 h, 4 C; TDP-43 5, 50, 500 nM; high values mean tight binding
# Details: protein: recombinant; tags: SBP (GST cleaved off with PreScission; pGEX-GST-SBP)
# How it was run: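 The incubation lasted 1 h at 4 °C and used 500 nM of an in vitro-transcribed 260-nt 3′ UTR oligo pool with recombinant SBP-tagged TDP-43 at 5, 50 or 500 nM immobilized on streptavidin beads. It took place in 25 mM Tris-HCl, 150 mM KCl, 3 mM MgCl2, BSA and SUPERase IN. Bound RNA was washed, eluted with biotin, converted to cDNA, PCR-amplified and sequenced to give R, each oligo's normalized abundance in the bound sample divided by that in input. Two independent protein batches provided the duplicates.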
# Chain of TDP-43 (Q13148 whole entry): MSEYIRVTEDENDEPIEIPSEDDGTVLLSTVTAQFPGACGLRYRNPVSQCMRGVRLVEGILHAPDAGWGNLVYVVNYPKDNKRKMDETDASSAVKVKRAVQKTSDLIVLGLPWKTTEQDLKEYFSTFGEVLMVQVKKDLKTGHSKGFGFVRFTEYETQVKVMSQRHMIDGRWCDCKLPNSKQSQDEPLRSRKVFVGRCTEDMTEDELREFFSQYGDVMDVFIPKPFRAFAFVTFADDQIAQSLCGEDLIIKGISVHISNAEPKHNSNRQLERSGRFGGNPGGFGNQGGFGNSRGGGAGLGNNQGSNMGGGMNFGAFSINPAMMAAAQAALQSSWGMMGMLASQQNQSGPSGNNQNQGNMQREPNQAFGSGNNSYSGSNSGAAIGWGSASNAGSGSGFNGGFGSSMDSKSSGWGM
row,Binder,binding signal
1,B1,0.868 R (bound/input frequency ratio)
2,B2,6.8 R (bound/input frequency ratio)
3,B3,3.52 R (bound/input frequency ratio)
4,B4,6.82 R (bound/input frequency ratio)
5,B5,6.12 R (bound/input frequency ratio)
6,B6,2.86 R (bound/input frequency ratio)
7,B7,0.952 R (bound/input frequency ratio)
8,B8,0.735 R (bound/input frequency ratio)
